JMJD2E inh = blocks human JMJD2E demethylase activity; 1.6% of 230,000 active; Potency, µM (highest dose often 57.1 µM), without a hit: at the highest dose activity change, negative = inhibition, usual class: inhibitors; JMJD2E catalytic domain, FDH-coupled NADH fluorescence (FDH is formaldehyde dehydrogenase);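 note: 0% = wells with enzyme and -100% = buffer wells without enzyme; nearly all actives have a fitted effect of over 50% in size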
Target sequence (B2RXH2 1-337 limits assumed): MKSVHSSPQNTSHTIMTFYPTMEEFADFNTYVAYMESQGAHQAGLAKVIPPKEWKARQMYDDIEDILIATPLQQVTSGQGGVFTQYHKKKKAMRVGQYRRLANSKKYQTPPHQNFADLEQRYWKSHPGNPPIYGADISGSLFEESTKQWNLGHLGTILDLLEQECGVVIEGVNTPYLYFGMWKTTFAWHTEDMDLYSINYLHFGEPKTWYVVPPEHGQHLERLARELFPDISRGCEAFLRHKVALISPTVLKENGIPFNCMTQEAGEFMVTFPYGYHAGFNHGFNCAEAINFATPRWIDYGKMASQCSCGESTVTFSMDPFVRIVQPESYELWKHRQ
Tau fluor counter = counter-screen for tau fibril formation inhibitors; 0.93% of 280,000 active; tau K18 P301L Alexa594 fluorescence, heparin fibrillization; Potency, µM (doses to about 57.7 µM), for the others: top-dose activity change, negative = decrease; note: nearly all actives have a fitted effect of over 55% in size
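Human tau K18 P301L (15 uM unlabeled, 0.24 uM Alexa 594-labeled) in 100 mM sodium acetate pH 7 with 20 uM heparin, 6 hr at 37 C. ThT 30 uM added, 1 hr ambient; Alexa 594 FP and total fluorescence read at 555/632 nm.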
RGS12 GoLoco inh = inhibitors of human Gai1-RGS12 GoLoco interaction (red fluorophore); 0.44% of 230,000 active; Gai1:RGS12 GoLoco peptide FP, rhodamine, 10 min; P63096; AID 880; Potency, µM (top dose mostly 61.6 µM), for inactives: top-dose activity, negative = inhibition, actives largely listed as inhibitors; active = well fitted inhibition curve with a large enough effect, not every such curve was filed as active; inactive = no such curve, though single readings can be large or run the other way; note: nearly all actives have a fitted effect of over 30% in size
Tau FP inhib = blocks human tau fibril formation measured by polarization; P10636; K18 P301L tau heparin fibrillization, Alexa594 FP, 6 h; Potency, µM (series often up to 57.7 µM), for the others: top-dose activity, negative = inhibition, most hits filed as inhibitors; 0.39% of 280,000 active; AID 1468; note: nearly all actives have a fitted effect of over 55% in size
Target sequence (P10636 561-689 P618L limits assumed): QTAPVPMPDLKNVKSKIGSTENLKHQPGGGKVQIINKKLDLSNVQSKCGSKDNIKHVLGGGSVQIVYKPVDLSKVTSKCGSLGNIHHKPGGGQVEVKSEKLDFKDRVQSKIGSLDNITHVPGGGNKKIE
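Compound effects on tau fibrillization are measured by Alexa 594 fluorescence polarization (ex 555, em 632 nm). K18 P301L tau is used at 15 uM with 0.24 uM labeled tracer, and 20 uM heparin induces aggregation over 6 hr at 37 C.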
Tau fibril ThT = blocks human tau fibril formation measured by thioflavin T; 2.1% of 270,000 active; Potency, µM (doses to about 57.4 µM), for the others: at the highest dose activity, negative = inhibition, hits mostly inhibitors; P10636; recombinant tau K18 P301L (four-repeat tau fragment), heparin-induced fibrillization, ThT fluorescence; note: nearly all actives have a fitted effect of over 55% in size
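Recombinant human tau K18 fragment […] carrying P301L, 15 uM unlabeled plus 0.24 uM Alexa 594-labeled, was fibrillized with 20 uM heparin in 100 mM sodium acetate pH 7 for 6 hr at 37 C; 30 uM ThT fluorescence read after 1 hr.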
* hit, by the source's call; ? = inconclusive; . = no result shown; [ ] = dose if it differs, or a comment. Rows were chosen to be rich in hits. Some 3.4% of all compounds tested hit in one or more screens of this group. Unless noted, calls come from the whole dose curve; as a rule, active = well fitted curve in the direction sought with a large enough effect; inconclusive = small, poorly fitted or top-dose-only effect, or another doubt; inactive = no such curve, though single readings can be large; an effect the other way counts as inactive or inconclusive. Unless noted, % is set by controls: 0 for no effect and ±100 for the full control effect; potency is the fitted concentration of half-maximal effect.

SMILES	JMJD2E inh	Tau fluor counter	RGS12 GoLoco inh	Tau FP inhib	Tau fibril ThT
Cc1nnc(SCc2nc(-c3ccc(Cl)cc3)no2)n1-c1ccc(F)cc1	.	-21%	.	-7%	?
O=C(COc1ccc(Cl)cc1)Nc1ccc2nc(SCC(=O)N3CCCC3)sc2c1	.	-28%	.	-3%	?
CCOc1ccc(CNc2cccc(SC)c2)cc1	-26%	-31%	18%	-37%	16µM*
COc1ccc(NS(=O)(=O)c2cc(NC(=O)c3ccco3)ccc2N2CCCCC2)cc1	-10%	?	8.9µM*	-9%	-3%
COc1ccc(C(=O)N2CCN(c3nc4c(C)c(Cl)ccc4s3)CC2)c(OC)c1	.	-17%	.	-6%	?
O=[N+]([O-])c1ccc(N/N=C/c2c[nH]c3ccccc23)c(S(=O)(=O)Nc2ccc(Cl)cc2)c1	11%	3.2µM*[quencher]	28%	-11%	3.2µM*
Cc1ccccc1CNC(=O)c1cccc(NC(=O)N2CCSc3ncccc32)c1	.	3%	.	-4%	5%
COc1ccc(/C=C/C(=O)Nc2sc(C)c(C)c2C(=O)O)cc1	.	?	.	-1%	2.2µM*
Cc1sc2nc(SCC(N)=O)n(-c3ccccc3)c(=O)c2c1C	-4%	-11%	3%	-20%	-5%
CCc1ccc2c(c1)/C(=N/N(C)C(=S)NC)C(=O)N2	2%	-24%	11%	-5%	32µM*
CCS(=O)(=O)N1CCc2cc(C(=O)Nc3ccc(Br)cc3F)ccc21	.	-24%	.	8%	?
CCOC(=O)CSc1nc2ccc(NC(=O)c3ccccc3)cc2s1	.	?	.	?	-14%
COc1ccc(/C=N/NC(=O)c2ccc(O)cc2)cc1CN1CCCc2ccccc21	-15%	14µM*[quencher]	20%	?	?
O=[N+]([O-])c1cccnc1N1CCC(c2cc(-c3cccc(C(F)(F)F)c3)n[nH]2)CC1	-1%	?	0%	-9%	14µM*
CCNC(=O)CCC(N)C(=O)O (centres undefined)	1%	-5%	8%	5%	-2%
O=C(CCc1ccc(S(=O)(=O)NCCc2ccccc2)cc1)Nc1ccc2c(c1)OCO2	4%	?	-2%	?	?
COC(=O)c1sc(-c2ccccc2)cc1NC(=O)Nc1ccc(F)cc1	.	?	.	18µM*	-4%
Nc1ccc(N=Nc2ccc(N)cc2)cc1	-7%	-20%	2%	1%	11µM*
O=C(O)C(C(=O)/C=C/c1ccco1)=C1SCCS1	-23%	-16%	0%	?	16µM*
CN1CCc2c(sc(/N=C/c3cccs3)c2C(N)=O)C1	?	-12%	48%	?	14µM*
Cc1ccnc(NC(c2cc(C)ccc2O)c2ccc3cccnc3c2O)c1 (centres undefined)	.	?	.	-11%	16µM*
COc1ccc(/C=N/Nc2nc3ccccc3[nH]2)cc1OC	-5%	?	13%	?	13µM*
O=C(N/N=C/c1ccc([N+](=O)[O-])cc1)c1cc2ccccc2o1	1%	-17%	3%	6%	?
CS(=O)(=O)CC[C@@H](C(=O)NCCc1ccccc1)N1Cc2ccccc2C1=O	.	-9%	.	-5%	-1%
CCc1cccc(NC(=O)Cn2ncn3c(cc4ccccc43)c2=O)c1	?	-19%	20%	-4%	6%
SMILES	JMJD2E inh	Tau fluor counter	RGS12 GoLoco inh	Tau FP inhib	Tau fibril ThT
COc1ccc(NC2=C(NCCO)C(=O)c3ccccc3C2=O)cc1	?	?	-5%	?	13µM*
CCN(c1ccc(OC)cc1)S(=O)(=O)c1ccc2[nH]c3c(c2c1)CCCCC3	.	10µM*[quencher]	.	1%	-7%
Cc1ccc(SCc2nc(-c3ccc(C(=O)Nc4cc(C)ccc4C)cc3)oc2C)cc1	.	-20%	.	-12%	-18%
Cc1ccc(CN(C(=O)COc2ccc(C(C)(C)C)cc2)C2CCS(=O)(=O)C2)o1 (centres undefined)	.	-9%	.	-3%	-2%
CCn1c(=O)c2sccc2n2c(CCC(=O)Nc3cc(C)cc(C)c3)nnc12	.	-4%	.	-8%	-3%
COc1ccc(CCC(=O)NCc2nc3cccnc3n2Cc2ccc(C)cc2)cc1	.	-4%	.	6%	-7%
Cc1cccc(CNC(=O)C2CCN(S(=O)(=O)c3ccc4c(c3)CCCN4C(=O)C3CCC3)CC2)c1	.	-8%	.	10%	-3%

Compound activity (PubChem BioAssay)
